From PMC4242493, “Sequence specificity incompletely defines the genome-wide occupancy of Myc”
Over roughly 33,000 sequences, “normalized occupancy” has its median near 0.075; the highest 2% begin near 0.095. The sample as a whole holds a higher share of the highest values than the screen did.

Target: MaxL homodimer (Homo sapiens, UniProt P61244 1-160)
Test: universal protein-binding microarray (PBM); PBS-based mixture, 10 nM His-tagged protein dimer, 2% milk, 200 ng/uL BSA, 50 ng/uL salmon testes DNA, 0.02% TX-100; detection with Alexa 488 anti-His antibody;; high values mean tight binding
Details: protein: recombinant; tags: C-terminal His-tag (pET21a); chain copies: 2; dsDNA, one strand shown
How it was run: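 His-tagged protein dimer at 10 nM was bound to Agilent 4 x 44 K 'all 10-mer' universal arrays and detected with 10 ng/μL fluorophore-conjugated anti-His antibody on a GenePix 4400A, giving an intensity per 8-mer. Binding occupancy normalises each intensity to the top-ranked one.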

MaxL homodimer, sequence (P61244 whole entry): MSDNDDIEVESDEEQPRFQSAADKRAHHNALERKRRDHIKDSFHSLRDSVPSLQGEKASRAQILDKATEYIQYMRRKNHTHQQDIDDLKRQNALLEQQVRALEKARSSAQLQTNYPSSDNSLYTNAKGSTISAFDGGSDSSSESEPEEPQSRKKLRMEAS

| Sequence | binding signal |
| --- | --- |
| CATGGTAC | 0.0998 normalized occupancy |
| CAAGCGAG | 0.0757 normalized occupancy |
| GATGATAA | 0.078 normalized occupancy |
| CAAGCATC | 0.0744 normalized occupancy |
| ACTGTTCA | 0.073 normalized occupancy |
| CCATGTGC | 0.209 normalized occupancy |
| AACAGGTG | 0.102 normalized occupancy |
| CACGAGAG | 0.0911 normalized occupancy |
| CACTGCTG | 0.0746 normalized occupancy |
| CAGGTGCC | 0.0785 normalized occupancy |
| TACGCGTA | 0.0797 normalized occupancy |
| ATCCAGAG | 0.0719 normalized occupancy |
| AACTCATC | 0.0815 normalized occupancy |
| ACGCATGG | 0.136 normalized occupancy |
| AGTACAGG | 0.0787 normalized occupancy |
| AATGCTGC | 0.0788 normalized occupancy |
| AAATGCGT | 0.0858 normalized occupancy |
| ACTCTGAA | 0.0737 normalized occupancy |
| AACATATA | 0.0841 normalized occupancy |
| AGTCATGG | 0.0855 normalized occupancy |
| ACACGTGC | 0.567 normalized occupancy |
| AGAGGCAC | 0.0762 normalized occupancy |

| Sequence | binding signal |
| --- | --- |
| CCACGTGA | 0.482 normalized occupancy |
| ACCGTCCA | 0.0727 normalized occupancy |
| CTGCTCCC | 0.0741 normalized occupancy |
| ACAGCATG | 0.127 normalized occupancy |
| CCCGTGTA | 0.0861 normalized occupancy |
| CCGCATAA | 0.0821 normalized occupancy |
| AAGCATTG | 0.0783 normalized occupancy |
| CACACGCC | 0.0955 normalized occupancy |
| CTCATGCC | 0.0954 normalized occupancy |
| ACTCGACT | 0.0722 normalized occupancy |
| GAACATGC | 0.089 normalized occupancy |
| AGACGTGA | 0.0821 normalized occupancy |
| CCGTGGAA | 0.0755 normalized occupancy |
| GATGCCCC | 0.0764 normalized occupancy |
| CTACGTGA | 0.0799 normalized occupancy |
| CGATGTGC | 0.0807 normalized occupancy |
| CCCATACC | 0.0872 normalized occupancy |
| CACGCTTC | 0.098 normalized occupancy |
| ATCATGAT | 0.0928 normalized occupancy |
| CATCCCTC | 0.0774 normalized occupancy |
| AAGCGTTA | 0.0738 normalized occupancy |
| AACGCGGA | 0.0818 normalized occupancy |

| Sequence | binding signal |
| --- | --- |
| AGGACCAT | 0.0823 normalized occupancy |
| GATTGGGA | 0.076 normalized occupancy |
| AACAATAC | 0.076 normalized occupancy |
| AACGTTTA | 0.0757 normalized occupancy |
| CTACACGC | 0.0967 normalized occupancy |
| AGCATGTA | 0.106 normalized occupancy |
| CCACGCAA | 0.0865 normalized occupancy |
| AACATATG | 0.1 normalized occupancy |
| ATGCATTC | 0.0908 normalized occupancy |
| ACCAAGGC | 0.0726 normalized occupancy |
| GTATGCAC | 0.0856 normalized occupancy |
| AATATGTA | 0.0801 normalized occupancy |
| CAGAGACA | 0.0742 normalized occupancy |
| CACGAGGC | 0.134 normalized occupancy |
| ACGCGTCC | 0.0815 normalized occupancy |
| ATGTGGAG | 0.0861 normalized occupancy |
| CTATAGTA | 0.0737 normalized occupancy |
| TATGAATA | 0.0823 normalized occupancy |
| ACGTGCCT | 0.0959 normalized occupancy |
| TTAATGAA | 0.0772 normalized occupancy |
| ACGTGTTG | 0.109 normalized occupancy |
| GTATGATA | 0.0877 normalized occupancy |

| Sequence | binding signal |
| --- | --- |
| CCATGATC | 0.0848 normalized occupancy |
| ATATGGCG | 0.0846 normalized occupancy |
| GCACATGC | 0.159 normalized occupancy |
| GCATGCGA | 0.119 normalized occupancy |
| CCATTCAA | 0.0785 normalized occupancy |
| AACCTACT | 0.074 normalized occupancy |
| ACAATGTG | 0.0995 normalized occupancy |
| CCGCCCTA | 0.0723 normalized occupancy |
| AGGAGACA | 0.084 normalized occupancy |
| CAGTAGAA | 0.0771 normalized occupancy |
| CATAATTA | 0.0816 normalized occupancy |
| AATCACTA | 0.0729 normalized occupancy |
| CACAGGTG | 0.0857 normalized occupancy |
| GATGTTGC | 0.0781 normalized occupancy |
| CGTGCGTC | 0.0896 normalized occupancy |
| AGCACGTA | 0.0853 normalized occupancy |
| AATATGCG | 0.0761 normalized occupancy |
| CAACGTAC | 0.0758 normalized occupancy |
| ATGGCATC | 0.0919 normalized occupancy |
| ACCGTGAC | 0.0781 normalized occupancy |
| CGAAAATC | 0.0726 normalized occupancy |
| CATGCCAA | 0.0927 normalized occupancy |

| Sequence | binding signal |
| --- | --- |
| ACTCACTC | 0.0763 normalized occupancy |
| CAACTTAG | 0.0721 normalized occupancy |
| CAATGTGA | 0.0948 normalized occupancy |
| GTGCATAA | 0.0861 normalized occupancy |
| CGCCGAAA | 0.0723 normalized occupancy |
| CATGTACA | 0.0958 normalized occupancy |
| CAGGCACC | 0.0774 normalized occupancy |
| CAACATGG | 0.0932 normalized occupancy |
| CCGTGCTC | 0.0737 normalized occupancy |
| ATACCACA | 0.089 normalized occupancy |
| ACCGCGCG | 0.0856 normalized occupancy |
| ACATGCGA | 0.0989 normalized occupancy |
| AAGTGTCT | 0.073 normalized occupancy |
| CCGTGATC | 0.0778 normalized occupancy |
| AAACGTGA | 0.099 normalized occupancy |
| CACGAGGA | 0.137 normalized occupancy |
| AAAACGAT | 0.0742 normalized occupancy |
| GACCTTGA | 0.0732 normalized occupancy |
| ACAATGCG | 0.0867 normalized occupancy |
| CCAGGTCG | 0.0731 normalized occupancy |
| AGGCATGA | 0.091 normalized occupancy |
